The values below come from PubChem BioAssay (NCATS).

Inconclusive results are not listed. Calls of active or inactive are those of the source. Unless noted, the call rests on the fitted dose curve; in most records, active means well fitted curve in the direction sought with a large enough effect; inconclusive means small, poorly fitted or top-dose-only effect, or another doubt; inactive means no such curve, though single readings can be large; an effect the other way counts as inactive or inconclusive.

Assay [1] is described as follows: qHTS Assay for Lipid Storage Modulators (AID 1519; calls by dose curve). The note with it: Drosophila S3 cells, BODIPY lipid droplet/cell ratio, laser cytometry, cells loaded with oleic acid; for activity change, negative = inhibition: at 57.5 µM (top of the series). The essentials: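 Cells seeded at 5,000 per well were treated with compounds over a concentration series and loaded with oleic acid (400 uM, as added). Lipid droplet fluorescence (488 nm excitation, 500-530 nm channel) was read by laser-scanning cytometry and normalized to 20 uM Triacsin C.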

Assay [2] has as its target Cytochrome P450 3A4 (Homo sapiens) (UniProt P08684). Kind of assay: qHTS Assay for Activators of Cytochrome P450 3A4 (AID 885). Further: nearly all actives have a fitted effect of over 65% in size. The note with it: recombinant CYP3A4, Luciferin-PPXE luminescence, 60 min; series mostly up to 57.1 µM. The essentials: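 Using 20nM recombinant human CYP3A4 in potassium phosphate (200mM), substrate Luciferin-PPXE at 25uM, luminescent luciferin detection followed a 60-min RT NADPH reaction; data scaled to 57 uM ketoconazole.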

Assay [3] can be described thus: Confirmation and Secondary Assay for Modulators of Hemoglobin Beta Chain Splicing at IVS2 705 locus (AID 930).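 Further: HeLa cells stably expressing the EGFP-705 splicing reporter; GFP fluorescence per well restored by corrected splicing of the IVS2-705 intron in EGFP; % of control where 0% means no effect.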 The note with it: HeLa EGFP-705 splicing reporter, GFP fluorescence, 48 h; series mostly up to 38.3 µM. The essentials:
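Assay measures total GFP intensity per well in HeLa EGFP-705 cells after 2 days with compound; mis-splicing normally truncates EGFP, so fluorescence indicates corrected splicing.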

Assay [4] has as its target Lysosomal acid glucosylceramidase (Homo sapiens) (UniProt P04062). Kind of assay: Glucocerebrosidase-p2 (AID 348; in the data active means potency below about 10 µM; further: potency means the concentration at half of the fitted maximal effect). The note with it: purified GBA, blue fluorogenic substrate, 40 min. The essentials: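 Normal human glucocerebrosidase (0.2 nM) with blue fluorogenic substrate (80 uM final) in citrate/phosphate pH 5.9 with 10mM sodium taurocholate, 0.01% tween-20; 40 min RT, NaOH/glycine stop; fluorescence Ex 365/Em 440; AC50 from a titration from 0.6 nM upwards.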

Assay [5] can be described thus: AP1 Signaling Pathway (AID 357; active means well fitted curve in either direction with a large enough effect, not every such curve was filed as active;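 further: ME-180 reporter cells stimulated with EGF at its EC50 level; on the % scale 0 is the no-effect control and ±100 the full control effect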). The note with it: ME-180 AP-1-bla reporter, EGF-induced, beta-lactamase ratio, 5 h; at 7.69 µM (top of the series) unless noted. The essentials:
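Titration-series screen for positive or negative modulators of EC50 EGF-induced signaling in ME-180 cells carrying an AP-1-driven beta-lactamase reporter. After 5 hours at 37 degrees Celsius, CCF4 460nm/530nm emission ratio gave %Activity; AC50 values derived.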

Assay [6] deals with Cytochrome P450 1A2 (Homo sapiens) (UniProt P05177). Kind of assay: p450-cyp1a2 (AID 410; calls by dose curve; further: potency means the concentration at half of the fitted maximal effect). The note with it: recombinant CYP1A2, luciferin-ME demethylation, luminescence; series mostly up to 57 µM. The essentials:
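O-Demethylation of luciferin 6' methyl ether by human CYP1A2 is monitored as luciferase luminescence. Substrate sits at Km (100uM); enzyme is 20nM. Values are scaled to 57 uM furafylline as maximal inhibition.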

Assay [7] is described as follows: NFAT Signaling Pathway (AID 444; active means well fitted curve in either direction with a large enough effect, not every such curve was filed as active;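 further: carbachol stimulus at about its EC50 of 1 µM final; on the % scale 0 is the no-effect control and ±100 the full control effect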). The note with it: Jurkat NFAT-bla M1, carbachol, beta-lactamase ratio, 5 h; at 7.69 µM (top of the series) unless noted. The essentials: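 Read-out: CCF4 FRET ratio (460 nm/530 nm) after 1 h RT dye loading, used for %activity and AC50 from titration series. Cells: Jurkat NFAT-β-lactamase/M1 line, treated with compound plus 1 uM carbachol for 5 h, 37 °C.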

The nature of assay [8]: Stat Signaling Pathway (AID 446; active means well fitted curve in either direction with a large enough effect, not every such curve was filed as active;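 further: ME-180 cervical cancer cells given 40 pM IL-6 alongside compound; SIE-controlled beta-lactamase reporter measured as 460/530 nm FRET emission ratio; on the % scale 0 is the no-effect control and ±100 the full control effect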). The note with it: ME-180 (cervical carcinoma) SIE beta-lactamase reporter, IL-6 stimulated, 5 h; at 7.69 µM (top of the series) unless noted. The essentials:
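Overnight-plated ME-180 cells bearing a STAT Inducible Element beta-lactamase reporter; 5 h co-exposure to compound and 40 pM IL-6; values normalized to 300 pM IL-6 and 125 nM JAK inhibitor controls.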

Assay [9] has as its target Glucocorticoid receptor (Homo sapiens) (UniProt P04150). Kind of assay: GR-GFP Redistribution (AID 450;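 active means compounds whose dose series gives a full or clear partial fitted curve of increased nuclear translocation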; further: potency means the concentration at half of the fitted maximal effect). The note with it: U2OS GR-GFP nuclear translocation, laser cytometry, 2 h.
Assay [10] has the same target. Put plainly: GR-EFC Redistribution (AID 451; calls by dose curve; further: potency means the concentration at half of the fitted maximal effect). The note with it: CHO-K1 GR-EFC translocation, beta-gal luminescence, 2 h. The essentials: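 Translocation of GR-ED fusion to nuclear EA restores b-gal, read by luminescence after 1 h room-temperature detection. Engineered CHO-K1 biosensor cells, 1,000/well, exposed 2 h at 37 C to titrations up to 46 uM final.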
Assay [11] deals with Mitogen-activated protein kinase 10 (Mus musculus) (UniProt Q61831). Kind of assay: JNK3 AlphaScreen Assay (AID 530; active means well fitted curve in either direction with a large enough effect, not every such curve was filed as active;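 further: kinase came from lysate of stimulated human HepG2 cells; signal reports phosphorylation of biotinylated GST-cJun 1-79 at Ser73 with 10 µM ATP; on the % scale 0 is the no-effect control and ±100 the full control effect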). The note with it: JNK3 lysate, c-Jun phosphorylation; series mostly up to 57.1 µM. The essentials:
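qHTS titrations with 15 min compound pre-incubation before adding ATP (10 uM final). Read-out: AlphaScreen of Ser73-phosphorylated biotin-GST-cJun using HepG2 lysate JNK3 activated by IL-1β and TNFα.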
(Alpha assays give light when donor and acceptor beads are brought close together.)

The target of assay [12] is 3',5'-cyclic-AMP phosphodiesterase 4B (Homo sapiens) (UniProt Q07343). Put plainly: qHTS Assay for Inhibitors of PDE-IV (AID 607; active means well fitted activation curve with a large enough effect in the main read-out, with a control signal flat, not every such curve was filed as active; further: % of control where 0% means no effect). The note with it: HEK293 ACTOne CNG channel cells, membrane potential fluorescence; series mostly up to 22.9 µM. The essentials: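 Live HEK293 cells with a modified cyclic nucleotide-gated (CNG) channel report intracellular cAMP via membrane-potential dye fluorescence (ex 535/em 590 nm). Endogenous PDE-IV was targeted. Compounds were tested at up to 22.9 uM final; RO 20-1724 100 uM served as control.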
3',5'-cyclic-AMP phosphodiesterase 4B (Homo sapiens), sequence (Q07343 whole entry, looked up): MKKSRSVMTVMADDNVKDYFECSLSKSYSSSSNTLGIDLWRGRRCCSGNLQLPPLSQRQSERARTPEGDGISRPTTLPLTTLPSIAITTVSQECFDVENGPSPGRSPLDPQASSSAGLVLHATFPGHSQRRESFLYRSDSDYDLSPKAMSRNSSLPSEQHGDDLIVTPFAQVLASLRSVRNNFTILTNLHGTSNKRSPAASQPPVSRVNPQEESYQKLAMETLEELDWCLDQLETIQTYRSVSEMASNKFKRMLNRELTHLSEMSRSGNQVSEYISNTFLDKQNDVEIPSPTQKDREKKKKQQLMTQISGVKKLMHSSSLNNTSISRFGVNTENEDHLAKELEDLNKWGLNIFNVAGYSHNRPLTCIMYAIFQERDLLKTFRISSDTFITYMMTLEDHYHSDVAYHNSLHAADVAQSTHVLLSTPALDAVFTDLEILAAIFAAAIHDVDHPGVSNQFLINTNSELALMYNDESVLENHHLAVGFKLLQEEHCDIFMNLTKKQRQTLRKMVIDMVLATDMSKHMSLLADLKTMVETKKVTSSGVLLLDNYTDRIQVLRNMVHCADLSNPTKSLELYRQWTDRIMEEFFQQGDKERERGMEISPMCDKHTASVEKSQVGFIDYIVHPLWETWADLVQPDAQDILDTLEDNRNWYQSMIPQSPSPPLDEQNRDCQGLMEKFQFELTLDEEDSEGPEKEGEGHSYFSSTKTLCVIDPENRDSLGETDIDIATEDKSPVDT
Background: qHTS replaces the single test concentration by a dilution series.

Assay [13] deals with Dual specificity protein kinase CLK4 (Homo sapiens) (UniProt Q9HAZ1). Kind of assay: qHTS Assay for Inhibitors of CDC-like Kinase 4 (Kinase-Glo Assay) (AID 1770). Further: potency means the concentration at half of the fitted maximal effect; nearly all actives have a fitted effect of over 65% in size. The note with it: recombinant Clk4, Kinase-Glo ATP depletion luminescence; series mostly up to 66.7 µM. The essentials: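 Inhibition was judged from remaining ATP, measured by Ultra-Glo luciferase bioluminescence after Clk4 (25 nM) had acted on RS peptide at 1 uM ATP for 4.5 hours, room temperature.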
Dual specificity protein kinase CLK4 (Homo sapiens), sequence (Q9HAZ1 whole entry, looked up): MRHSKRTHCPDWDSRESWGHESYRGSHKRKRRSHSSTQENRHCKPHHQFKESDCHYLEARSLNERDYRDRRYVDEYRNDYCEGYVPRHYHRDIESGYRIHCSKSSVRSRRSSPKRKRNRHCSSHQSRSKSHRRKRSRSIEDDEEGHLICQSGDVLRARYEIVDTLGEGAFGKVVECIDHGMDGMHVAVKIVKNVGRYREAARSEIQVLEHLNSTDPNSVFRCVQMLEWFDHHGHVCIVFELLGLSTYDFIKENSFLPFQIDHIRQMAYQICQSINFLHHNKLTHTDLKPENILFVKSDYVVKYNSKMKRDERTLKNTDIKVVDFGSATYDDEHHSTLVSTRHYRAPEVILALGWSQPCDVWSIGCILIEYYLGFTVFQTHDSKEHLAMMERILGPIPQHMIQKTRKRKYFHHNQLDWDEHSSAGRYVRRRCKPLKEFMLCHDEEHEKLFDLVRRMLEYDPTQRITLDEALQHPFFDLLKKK

For assay [14] the target is unchanged. Put plainly: qHTS Assay for Inhibitors of CDC-like Kinase 4 (ADP-Glo Assay) (AID 1771). Further: potency means the concentration at half of the fitted maximal effect; nearly all actives have a fitted effect of over 70% in size. The note with it: recombinant CLK4, ADP-Glo luminescence; series mostly up to 80 µM. The essentials:
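Compounds are pin-transferred onto substrate mix (100 uM RS peptide, 1 uM ATP), then 25 nM Clk4 is added. After 1 hr at room temperature, ADP-Glo reagent runs 45 min, detection reagent 30 min, then luminescence is read.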

For assay [15] the target is unchanged. Put plainly: qHTS Assay for Inhibitors of CDC-like Kinase 4 (ADP-FP Assay) (AID 1795). Further: potency means the concentration at half of the fitted maximal effect; nearly all actives have a fitted effect of over 60% in size. The note with it: Transcreener ADP fluorescence polarization; series mostly up to 50 µM. The essentials:
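Inhibition of ADP formation by 6.25 nM Clk4 is measured using 1 uM ATP and 100 uM RS repeat peptide over one hour. Produced ADP displaces a fluorescent tracer from antibody, lowering polarization.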

The target in assay [16] is Ubiquitin carboxyl-terminal hydrolase 1 (Homo sapiens) (UniProt O94782). Kind of assay: Inhibitors of USP1/UAF1: Pilot qHTS (AID 504865).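 Further: rhodamine fluorescence freed from ubiquitin-rhodamine substrate followed over time; top concentration of the series differs between compounds; on the % scale 0 is the no-effect control and ±100 the full control effect; nearly all actives have a fitted effect of over 35% in size.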 The note with it: purified USP1/UAF1, Ub-rhodamine cleavage fluorescence; series mostly up to 54.9 µM. The essentials:
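Kinetic fluorescence assay: 1nM USP1/UAF1, 15 min compound preincubation, then 150nM Ub-Rho; 480/540 nm.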

The target of assay [17] is Cytochrome P450 3A4 (Homo sapiens) (UniProt P08684). Put plainly: qHTS Assay for Inhibitors and Substrates of Cytochrome P450 3A4 (AID 884). Further: potency means the concentration at half of the fitted maximal effect; nearly all actives have a fitted effect of over 50% in size. The note with it: recombinant CYP3A4, Luciferin-PPXE luminescence; series mostly up to 57.1 µM. The essentials:
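Luminescent readout of luciferin produced by CYP3A4 (20 nM) dealkylation of Luciferin-PPXE, 25 uM (its KM). NADPH-driven reaction ran 60 min at RT after 10 min compound preincubation; data scaled to 57 uM ketoconazole as 100% inhibition.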

Assay [18] can be described thus: Confirmation and Secondary Assay for Modulators of Hemoglobin Beta Chain Splicing at IVS2 654 locus (AID 910).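 Further: HeLa cells stably carrying EGFP split by mutant beta-globin IVS2-654 intron; per-well total GFP intensity by laser scanning cytometry after 2-day treatment; % of control where 0% means no effect.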 The note with it: HeLa EGFP-654 splicing reporter, GFP fluorescence, 48 h; series mostly up to 38.3 µM. The essentials:
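Readout: per-well total peak green fluorescence (488 nm ex, 500–520 nm em) from objects 5–250 µm, reflecting correct splicing of an EGFP-654 reporter. Compounds were applied for 2 days at 37 °C to overnight-plated HeLa EGFP-654 cells; controls were DMSO and 500 nM IVS2-654 PNA.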

The mark [19] stands for this setting: measured here: cell count channel max response.
Setting [20] is: measured here: lipid channel max response.

Cytochrome P450 3A4 (Homo sapiens), sequence (P08684 whole entry, looked up): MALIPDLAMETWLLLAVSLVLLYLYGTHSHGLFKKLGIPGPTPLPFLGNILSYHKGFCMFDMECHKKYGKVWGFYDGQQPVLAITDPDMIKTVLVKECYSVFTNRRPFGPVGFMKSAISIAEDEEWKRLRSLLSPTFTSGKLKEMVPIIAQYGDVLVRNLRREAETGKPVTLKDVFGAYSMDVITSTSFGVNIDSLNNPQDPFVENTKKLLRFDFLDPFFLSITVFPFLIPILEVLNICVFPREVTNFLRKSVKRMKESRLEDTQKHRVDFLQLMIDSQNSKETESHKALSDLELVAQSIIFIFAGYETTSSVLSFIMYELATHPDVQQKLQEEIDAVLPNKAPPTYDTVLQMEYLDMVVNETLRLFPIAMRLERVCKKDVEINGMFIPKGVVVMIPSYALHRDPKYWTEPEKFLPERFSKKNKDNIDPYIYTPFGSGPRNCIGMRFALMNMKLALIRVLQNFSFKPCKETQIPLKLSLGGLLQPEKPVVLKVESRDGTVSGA
Glucocorticoid receptor (Homo sapiens), sequence (P04150 whole entry, looked up, the tested form may be a part): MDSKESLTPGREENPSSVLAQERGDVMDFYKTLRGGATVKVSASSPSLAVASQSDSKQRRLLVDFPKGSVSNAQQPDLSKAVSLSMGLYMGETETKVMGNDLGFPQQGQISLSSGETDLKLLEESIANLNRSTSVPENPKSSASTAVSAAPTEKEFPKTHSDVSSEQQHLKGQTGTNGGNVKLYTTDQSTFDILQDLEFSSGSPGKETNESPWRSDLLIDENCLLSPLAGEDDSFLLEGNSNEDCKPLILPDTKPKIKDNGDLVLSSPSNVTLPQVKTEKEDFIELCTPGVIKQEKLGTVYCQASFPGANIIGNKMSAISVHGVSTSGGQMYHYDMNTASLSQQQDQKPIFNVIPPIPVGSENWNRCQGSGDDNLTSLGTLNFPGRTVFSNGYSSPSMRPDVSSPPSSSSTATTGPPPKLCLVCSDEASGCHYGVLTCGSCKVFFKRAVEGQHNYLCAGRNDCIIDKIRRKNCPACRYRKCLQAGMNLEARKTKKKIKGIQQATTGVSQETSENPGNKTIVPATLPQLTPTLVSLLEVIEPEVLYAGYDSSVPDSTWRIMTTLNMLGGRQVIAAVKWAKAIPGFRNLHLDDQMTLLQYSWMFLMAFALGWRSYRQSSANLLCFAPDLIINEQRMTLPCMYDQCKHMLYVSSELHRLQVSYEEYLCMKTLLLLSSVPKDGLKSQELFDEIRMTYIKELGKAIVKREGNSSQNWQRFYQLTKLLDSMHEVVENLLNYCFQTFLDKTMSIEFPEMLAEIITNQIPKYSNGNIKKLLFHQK
Ubiquitin carboxyl-terminal hydrolase 1 (Homo sapiens), sequence (O94782 whole entry, looked up): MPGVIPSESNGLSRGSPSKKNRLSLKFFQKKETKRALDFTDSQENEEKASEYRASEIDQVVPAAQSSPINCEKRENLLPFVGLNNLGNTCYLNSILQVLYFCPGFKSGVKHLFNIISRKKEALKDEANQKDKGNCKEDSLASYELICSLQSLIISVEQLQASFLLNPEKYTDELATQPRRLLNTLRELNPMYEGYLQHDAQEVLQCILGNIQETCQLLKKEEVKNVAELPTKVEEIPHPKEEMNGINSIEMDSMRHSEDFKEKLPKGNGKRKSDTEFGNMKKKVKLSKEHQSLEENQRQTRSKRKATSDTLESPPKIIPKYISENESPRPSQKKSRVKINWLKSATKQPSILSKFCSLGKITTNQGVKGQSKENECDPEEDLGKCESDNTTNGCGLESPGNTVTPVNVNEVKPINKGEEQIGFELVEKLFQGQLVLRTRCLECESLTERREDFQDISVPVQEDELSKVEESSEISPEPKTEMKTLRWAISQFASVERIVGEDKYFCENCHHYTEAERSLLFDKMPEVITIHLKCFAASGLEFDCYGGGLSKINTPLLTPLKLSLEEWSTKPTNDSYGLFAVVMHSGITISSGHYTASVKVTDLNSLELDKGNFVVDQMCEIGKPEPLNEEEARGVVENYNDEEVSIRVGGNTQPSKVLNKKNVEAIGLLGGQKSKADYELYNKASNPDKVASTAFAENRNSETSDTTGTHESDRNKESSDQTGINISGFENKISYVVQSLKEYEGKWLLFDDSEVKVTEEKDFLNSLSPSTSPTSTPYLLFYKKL
Cytochrome P450 1A2 (Homo sapiens), sequence (P05177 whole entry, looked up): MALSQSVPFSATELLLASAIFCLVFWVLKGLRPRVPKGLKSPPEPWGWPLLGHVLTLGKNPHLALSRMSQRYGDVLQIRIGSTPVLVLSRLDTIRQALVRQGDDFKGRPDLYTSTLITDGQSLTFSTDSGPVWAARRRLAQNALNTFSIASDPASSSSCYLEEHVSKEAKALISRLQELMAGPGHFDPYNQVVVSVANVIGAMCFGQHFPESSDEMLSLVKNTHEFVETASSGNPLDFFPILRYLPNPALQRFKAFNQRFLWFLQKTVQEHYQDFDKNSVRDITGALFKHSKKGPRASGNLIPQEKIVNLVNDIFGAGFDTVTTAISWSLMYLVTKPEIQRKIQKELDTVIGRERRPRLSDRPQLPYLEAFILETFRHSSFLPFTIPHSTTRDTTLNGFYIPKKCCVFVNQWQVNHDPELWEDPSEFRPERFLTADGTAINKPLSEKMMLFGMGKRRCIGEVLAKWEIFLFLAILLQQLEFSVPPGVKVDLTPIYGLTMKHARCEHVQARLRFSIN
Lysosomal acid glucosylceramidase (Homo sapiens), sequence (P04062 whole entry, looked up): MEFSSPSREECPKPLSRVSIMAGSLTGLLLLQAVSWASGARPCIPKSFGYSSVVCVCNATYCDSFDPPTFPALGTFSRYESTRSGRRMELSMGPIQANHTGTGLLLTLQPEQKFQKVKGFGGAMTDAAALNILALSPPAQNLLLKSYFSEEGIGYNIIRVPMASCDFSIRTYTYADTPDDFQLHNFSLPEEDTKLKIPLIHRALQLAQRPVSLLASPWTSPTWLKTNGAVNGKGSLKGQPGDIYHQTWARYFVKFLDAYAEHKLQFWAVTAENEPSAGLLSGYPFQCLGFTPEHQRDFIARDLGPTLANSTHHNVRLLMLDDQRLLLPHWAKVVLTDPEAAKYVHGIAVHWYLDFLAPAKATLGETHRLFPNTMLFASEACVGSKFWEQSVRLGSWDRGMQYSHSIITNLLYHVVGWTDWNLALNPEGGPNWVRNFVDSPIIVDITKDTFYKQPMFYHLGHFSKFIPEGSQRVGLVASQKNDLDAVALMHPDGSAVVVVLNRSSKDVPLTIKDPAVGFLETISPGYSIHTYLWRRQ

Take `CC#C[C@]1(O)CC[C@H]2C3CCC4=CC(=O)CCC4=C3[C@@H](c3ccc(N(C)C)cc3)C[C@@]21C` (stereo not given in full): the activity change, negative = inhibition in assay [1] is 0.852% (inactive). In addition, the max response in assay [1] (setting [19]) is -13.1%; in assay [1] (setting [20]), -13.3%.

Regarding `O=C1C=CC2=C3c4cc(O)c(O)cc4CC3(O)COC2=C1O` (stereo not given), the Potency entry in assay [2] was “inactive”. The compound was classed as inactive in assay [3]. The activity change, negative = inhibition in assay [1] was 6.15% (inactive). Further, the max response was 11.8% in assay [1] (setting [19]) and 21% in assay [1] (setting [20]).

Take `Clc1ccccc1-c1nc(NC2CCNCC2)c2ccccc2n1`: the Potency was > 11.4 µM (inactive) in assay [4]; 20 µM (active) in assay [6]; > 46 µM (inactive) in assay [9]; > 46 µM (inactive) in [10]; 10 µM (active) in assay [13]; 12.6 µM (active) in assay [14]. Further, in [15], the Potency was 12.6 µM (active). For the same compound, the activity change, negative = inhibition was -8.89% (inactive) in [5], 7.15% (inactive) in assay [7] and 1.68% (inactive) in [1]. Also, in assay [8], the activity, negative = inhibition was 3.31% (inactive). The Potency entry in [11], in assay [12] and in assay [16] was “inactive” each time. Also, the max response in assay [1] (setting [19]) stood at 15.1%; in assay [1] (setting [20]) it was 17.6%.

For the compound `COC(=O)CC1C2(C)CC34OC5(C)O[C@@]6(C7/C(=C(/OC)C(C)C)C(=O)OC(c8ccoc8)[C@@]7(C)C(OC(=O)C(C)C)C(OC)[C@]6(O5)[C@@]13C)C(OC)[C@]4(OC)C2OC(C)=O` (stereo not given in full), the Potency in assay [17] was 2.51 µM (active). The Potency entry in [2] and in [18] was “inactive” each time. Also, in assay [3], the outcome was inactive. In assay [1], the activity change, negative = inhibition is -17.5% (inactive). Also, the max response is 1.3% in assay [1] (setting [19]) and -14.4% in assay [1] (setting [20]).

For `CCC(=O)OC1CCC2C3CCc4cc(O)ccc4C3CC[C@]12C` (stereo not given in full), in [3], the call was inactive. Further, the activity change, negative = inhibition in assay [1] was 3.26% (inactive). Besides, the results for the max response in assay [1] (setting [19]) and in assay [1] (setting [20]) were 9.46% and 15.5%, respectively.
